What was measured:
Assay in all cases: DAPPL (digital affinity profiling via proximity ligation, sequencing); 10 mM Tris-HCl pH 7.5, 50 mM NaCl, 1 mM DTT, 4% glycerol, room temperature, 30 min; GST-TFs on glutathione beads, 16-mer random dsDNA library, 0.1% formaldehyde crosslink after washing; high values mean tight binding
FLI1 = molecular target: T1, FLI1 (Homo sapiens, UniProt Q01543 1-452); details: protein: recombinant; tags: N-terminal GST; dsDNA, one strand shown
T1 sequence: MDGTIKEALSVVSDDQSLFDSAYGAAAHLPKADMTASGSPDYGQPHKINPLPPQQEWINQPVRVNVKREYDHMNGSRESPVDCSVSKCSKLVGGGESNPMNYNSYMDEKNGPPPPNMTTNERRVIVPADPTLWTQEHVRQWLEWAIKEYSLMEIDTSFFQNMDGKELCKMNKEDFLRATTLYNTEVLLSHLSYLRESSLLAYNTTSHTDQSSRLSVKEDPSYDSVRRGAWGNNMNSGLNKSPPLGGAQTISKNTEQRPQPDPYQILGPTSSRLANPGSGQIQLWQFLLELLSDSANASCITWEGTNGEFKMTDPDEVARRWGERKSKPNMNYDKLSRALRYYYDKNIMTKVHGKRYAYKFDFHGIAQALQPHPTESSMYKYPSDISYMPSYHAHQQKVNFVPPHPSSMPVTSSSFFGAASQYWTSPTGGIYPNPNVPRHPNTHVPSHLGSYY
Outline: (§1)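 Pools of DNA-barcoded human transcription factors, expressed in yeast as GST fusions on glutathione beads and combined with a tag-only sample, were incubated with 200 nmole of a 16-mer random double-stranded DNA library. Incubation took 30 min at room temperature in Tris/NaCl/DTT/glycerol buffer and was followed by washing, 0.1% formaldehyde crosslinking, proximity ligation (BsaI/T4 ligase, 1 h, 37 °C), PCR amplification and sequencing on an Illumina NextSeq500. Binding signal is the ratio of a hexamer's read frequency for a factor to its frequency for the tag-only sample.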

ELK1 = molecular target: T2, ELK1 (Homo sapiens, UniProt P19419 1-428); details: protein: recombinant; tags: N-terminal GST; dsDNA, one strand shown
T2 sequence: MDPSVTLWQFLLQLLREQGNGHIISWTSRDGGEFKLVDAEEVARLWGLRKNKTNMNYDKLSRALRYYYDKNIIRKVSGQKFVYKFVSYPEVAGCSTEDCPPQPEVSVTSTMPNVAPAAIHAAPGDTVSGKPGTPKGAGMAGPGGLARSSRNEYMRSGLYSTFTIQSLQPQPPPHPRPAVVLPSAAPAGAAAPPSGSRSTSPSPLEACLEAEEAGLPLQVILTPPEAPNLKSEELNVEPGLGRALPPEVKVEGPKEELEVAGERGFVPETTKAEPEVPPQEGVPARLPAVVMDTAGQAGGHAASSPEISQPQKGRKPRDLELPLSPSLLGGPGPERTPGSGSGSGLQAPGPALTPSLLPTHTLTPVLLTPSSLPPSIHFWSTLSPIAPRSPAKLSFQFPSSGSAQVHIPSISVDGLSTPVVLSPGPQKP
Outline: as §1

GABPA = molecular target: T3, GABPA (Homo sapiens, UniProt Q06546 1-454); details: protein: recombinant; tags: N-terminal GST; dsDNA, one strand shown
T3 sequence: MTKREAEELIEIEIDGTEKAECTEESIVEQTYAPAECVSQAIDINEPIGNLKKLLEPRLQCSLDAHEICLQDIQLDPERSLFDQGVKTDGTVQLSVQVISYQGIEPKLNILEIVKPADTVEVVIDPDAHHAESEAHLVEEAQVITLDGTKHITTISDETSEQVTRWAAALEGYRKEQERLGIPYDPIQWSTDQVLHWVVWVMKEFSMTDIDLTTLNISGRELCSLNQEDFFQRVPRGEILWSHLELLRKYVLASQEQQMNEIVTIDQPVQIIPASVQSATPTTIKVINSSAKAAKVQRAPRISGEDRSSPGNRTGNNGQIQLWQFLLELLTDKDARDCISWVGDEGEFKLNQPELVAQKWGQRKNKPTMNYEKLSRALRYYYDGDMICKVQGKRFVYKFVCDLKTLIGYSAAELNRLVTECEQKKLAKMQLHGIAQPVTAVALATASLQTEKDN
Outline: as §1

ERG = molecular target: T4, ERG (Homo sapiens, UniProt P11308 1-479); details: protein: recombinant; tags: N-terminal GST; dsDNA, one strand shown
T4 sequence: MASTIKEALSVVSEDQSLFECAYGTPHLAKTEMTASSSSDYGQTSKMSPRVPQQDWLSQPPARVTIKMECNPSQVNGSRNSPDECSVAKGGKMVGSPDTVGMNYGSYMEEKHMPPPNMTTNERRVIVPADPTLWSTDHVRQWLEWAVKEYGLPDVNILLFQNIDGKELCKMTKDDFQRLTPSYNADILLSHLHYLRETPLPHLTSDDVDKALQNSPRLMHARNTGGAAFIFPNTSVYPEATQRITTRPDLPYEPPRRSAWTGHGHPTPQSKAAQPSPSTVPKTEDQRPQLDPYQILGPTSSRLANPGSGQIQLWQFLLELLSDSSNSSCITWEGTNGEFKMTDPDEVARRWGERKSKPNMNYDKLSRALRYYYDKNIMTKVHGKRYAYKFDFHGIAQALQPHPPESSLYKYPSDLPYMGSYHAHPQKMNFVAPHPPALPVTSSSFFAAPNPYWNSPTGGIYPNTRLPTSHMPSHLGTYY
Outline: as §1

ELF1 = ELF1 (Homo sapiens, UniProt P32519 1-619); details: protein: recombinant; tags: N-terminal GST; dsDNA, one strand shown
Chain of ELF1 (P32519 whole entry): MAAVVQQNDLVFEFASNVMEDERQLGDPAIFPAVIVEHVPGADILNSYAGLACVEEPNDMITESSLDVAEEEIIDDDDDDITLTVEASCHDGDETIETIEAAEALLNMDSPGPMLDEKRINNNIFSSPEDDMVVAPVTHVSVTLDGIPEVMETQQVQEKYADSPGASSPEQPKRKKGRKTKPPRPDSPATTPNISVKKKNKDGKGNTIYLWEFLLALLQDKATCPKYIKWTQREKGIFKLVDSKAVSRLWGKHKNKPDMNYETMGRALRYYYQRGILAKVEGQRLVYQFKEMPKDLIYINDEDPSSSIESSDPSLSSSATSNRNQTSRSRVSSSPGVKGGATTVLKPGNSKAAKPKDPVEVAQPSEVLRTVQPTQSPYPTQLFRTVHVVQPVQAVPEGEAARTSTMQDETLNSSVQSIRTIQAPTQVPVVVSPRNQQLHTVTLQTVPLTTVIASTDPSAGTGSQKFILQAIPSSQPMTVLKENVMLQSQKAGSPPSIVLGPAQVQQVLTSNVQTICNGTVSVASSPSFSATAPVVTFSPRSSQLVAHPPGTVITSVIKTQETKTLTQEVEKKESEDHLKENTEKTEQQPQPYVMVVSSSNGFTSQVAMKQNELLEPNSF
Outline: as §1

EHF = molecular target: T5, EHF (Homo sapiens, UniProt Q9NZC4 1-300); details: protein: recombinant; tags: N-terminal GST; dsDNA, one strand shown
T5 sequence: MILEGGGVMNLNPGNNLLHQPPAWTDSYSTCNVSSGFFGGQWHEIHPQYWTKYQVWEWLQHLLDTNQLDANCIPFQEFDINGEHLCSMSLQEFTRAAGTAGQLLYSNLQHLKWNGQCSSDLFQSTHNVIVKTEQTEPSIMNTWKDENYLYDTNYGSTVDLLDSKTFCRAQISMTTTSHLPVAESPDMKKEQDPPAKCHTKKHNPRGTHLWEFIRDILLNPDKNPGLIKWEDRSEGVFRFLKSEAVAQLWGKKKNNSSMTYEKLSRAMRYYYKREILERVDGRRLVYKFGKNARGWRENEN
Outline: as §1

SPI1 = SPI1 (Homo sapiens, UniProt P17947 1-270); details: protein: recombinant; tags: N-terminal GST; dsDNA, one strand shown
Outline: as §1

SPIB = SPIB (Homo sapiens, UniProt Q01892 1-262); details: protein: recombinant; tags: N-terminal GST; dsDNA, one strand shown
Chain of SPIB (Q01892 whole entry): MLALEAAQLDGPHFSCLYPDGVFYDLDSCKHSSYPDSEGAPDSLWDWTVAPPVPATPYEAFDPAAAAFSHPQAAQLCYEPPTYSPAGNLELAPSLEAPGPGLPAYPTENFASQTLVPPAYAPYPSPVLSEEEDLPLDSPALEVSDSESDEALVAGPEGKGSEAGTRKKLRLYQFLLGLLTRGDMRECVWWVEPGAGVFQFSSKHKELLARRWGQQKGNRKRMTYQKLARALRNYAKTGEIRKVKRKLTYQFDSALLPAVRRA
Outline: as §1

ELK3 = molecular target: T6, ELK3 (Homo sapiens, UniProt P41970 1-407); details: protein: recombinant; tags: N-terminal GST; dsDNA, one strand shown
T6 sequence: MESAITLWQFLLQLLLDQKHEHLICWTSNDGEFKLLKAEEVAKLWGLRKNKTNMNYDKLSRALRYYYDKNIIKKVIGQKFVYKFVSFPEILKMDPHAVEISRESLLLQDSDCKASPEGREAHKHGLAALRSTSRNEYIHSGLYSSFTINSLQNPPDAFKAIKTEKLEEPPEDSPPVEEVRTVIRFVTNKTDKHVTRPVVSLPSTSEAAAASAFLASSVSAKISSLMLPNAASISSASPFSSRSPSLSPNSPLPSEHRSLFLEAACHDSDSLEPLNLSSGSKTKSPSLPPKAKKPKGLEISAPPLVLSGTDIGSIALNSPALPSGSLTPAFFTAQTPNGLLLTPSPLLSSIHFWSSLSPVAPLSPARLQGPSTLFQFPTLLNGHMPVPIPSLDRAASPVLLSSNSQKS
Outline: as §1

FEV = molecular target: T7, FEV (Homo sapiens, UniProt Q99581 1-238); details: protein: recombinant; tags: N-terminal GST; dsDNA, one strand shown
T7 sequence: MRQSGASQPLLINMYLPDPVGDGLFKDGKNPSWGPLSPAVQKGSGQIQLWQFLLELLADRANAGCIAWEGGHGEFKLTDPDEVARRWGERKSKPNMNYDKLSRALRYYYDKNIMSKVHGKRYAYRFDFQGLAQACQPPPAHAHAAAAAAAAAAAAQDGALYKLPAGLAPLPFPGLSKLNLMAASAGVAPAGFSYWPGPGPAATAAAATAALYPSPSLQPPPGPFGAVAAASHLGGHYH
Outline: as §1

ETV5 = ETV5 (Homo sapiens, UniProt P41161 1-510); details: protein: recombinant; tags: N-terminal GST; dsDNA, one strand shown
Chain of ETV5 (P41161 whole entry): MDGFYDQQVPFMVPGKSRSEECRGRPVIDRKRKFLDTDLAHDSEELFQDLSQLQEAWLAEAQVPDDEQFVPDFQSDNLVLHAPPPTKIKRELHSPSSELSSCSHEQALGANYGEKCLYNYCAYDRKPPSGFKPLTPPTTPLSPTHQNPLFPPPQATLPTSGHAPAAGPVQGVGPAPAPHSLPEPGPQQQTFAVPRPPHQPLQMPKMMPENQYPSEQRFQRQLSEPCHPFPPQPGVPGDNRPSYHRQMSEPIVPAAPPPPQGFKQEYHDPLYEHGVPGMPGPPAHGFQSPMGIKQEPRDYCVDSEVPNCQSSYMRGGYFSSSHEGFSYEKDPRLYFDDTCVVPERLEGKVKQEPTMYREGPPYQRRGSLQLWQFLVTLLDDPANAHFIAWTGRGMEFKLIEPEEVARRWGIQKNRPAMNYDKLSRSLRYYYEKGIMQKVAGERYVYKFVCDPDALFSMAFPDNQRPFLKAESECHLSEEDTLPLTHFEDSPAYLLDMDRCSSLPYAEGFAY
Outline: as §1

HSF1 = HSF1 (Homo sapiens, UniProt Q00613 1-529); details: protein: recombinant; tags: N-terminal GST; chain copies: 3; dsDNA, one strand shown
Chain of HSF1 (Q00613 whole entry): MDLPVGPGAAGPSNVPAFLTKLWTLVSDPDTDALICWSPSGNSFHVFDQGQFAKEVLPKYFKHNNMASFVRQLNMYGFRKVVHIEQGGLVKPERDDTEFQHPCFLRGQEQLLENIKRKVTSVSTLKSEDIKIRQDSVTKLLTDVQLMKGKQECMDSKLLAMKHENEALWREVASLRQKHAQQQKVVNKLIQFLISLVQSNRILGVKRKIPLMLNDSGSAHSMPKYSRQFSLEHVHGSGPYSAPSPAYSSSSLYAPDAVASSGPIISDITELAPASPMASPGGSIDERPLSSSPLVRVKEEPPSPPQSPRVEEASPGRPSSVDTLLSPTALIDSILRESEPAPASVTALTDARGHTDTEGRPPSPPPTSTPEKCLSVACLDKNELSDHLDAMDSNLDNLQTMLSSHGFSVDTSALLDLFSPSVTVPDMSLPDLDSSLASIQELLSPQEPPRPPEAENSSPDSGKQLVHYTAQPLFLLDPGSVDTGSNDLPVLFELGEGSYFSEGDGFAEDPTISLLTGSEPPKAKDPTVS
Outline: as §1

SPIC = molecular target: T8, SPIC (Homo sapiens, UniProt Q8N5J4 1-248); details: protein: recombinant; tags: N-terminal GST; dsDNA, one strand shown
T8 sequence: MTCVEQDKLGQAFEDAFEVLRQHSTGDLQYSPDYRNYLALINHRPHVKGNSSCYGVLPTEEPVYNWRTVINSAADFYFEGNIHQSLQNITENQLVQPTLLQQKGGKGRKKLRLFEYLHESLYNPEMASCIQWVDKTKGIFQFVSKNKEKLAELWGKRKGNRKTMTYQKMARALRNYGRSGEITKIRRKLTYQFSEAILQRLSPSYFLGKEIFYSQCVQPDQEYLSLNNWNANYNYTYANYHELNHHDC
Outline: as §1

ELF4 = ELF4 (Homo sapiens, UniProt Q99607 1-663); details: protein: recombinant; tags: N-terminal GST; dsDNA, one strand shown
Chain of ELF4 (Q99607 whole entry): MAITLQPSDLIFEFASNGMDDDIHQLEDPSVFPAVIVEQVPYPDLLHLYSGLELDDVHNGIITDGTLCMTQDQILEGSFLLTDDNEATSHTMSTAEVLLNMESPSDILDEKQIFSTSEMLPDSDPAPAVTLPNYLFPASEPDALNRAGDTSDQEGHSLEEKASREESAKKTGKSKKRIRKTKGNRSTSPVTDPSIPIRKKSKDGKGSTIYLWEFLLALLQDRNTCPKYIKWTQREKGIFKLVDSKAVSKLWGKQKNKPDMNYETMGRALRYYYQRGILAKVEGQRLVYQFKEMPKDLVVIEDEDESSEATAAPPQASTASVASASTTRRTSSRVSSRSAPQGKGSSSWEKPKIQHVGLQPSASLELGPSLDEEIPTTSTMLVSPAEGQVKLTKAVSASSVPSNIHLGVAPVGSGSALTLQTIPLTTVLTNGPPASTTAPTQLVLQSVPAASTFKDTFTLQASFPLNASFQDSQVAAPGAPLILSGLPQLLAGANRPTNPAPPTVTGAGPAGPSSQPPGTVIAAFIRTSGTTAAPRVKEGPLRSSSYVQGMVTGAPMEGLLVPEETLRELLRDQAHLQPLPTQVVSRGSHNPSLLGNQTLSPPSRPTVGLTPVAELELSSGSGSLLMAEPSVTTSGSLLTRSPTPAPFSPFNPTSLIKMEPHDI
Outline: as §1

ELK4 = molecular target: T9, ELK4 (Homo sapiens, UniProt P28324-2 1-405); details: protein: recombinant; tags: N-terminal GST; dsDNA, one strand shown
T9 sequence: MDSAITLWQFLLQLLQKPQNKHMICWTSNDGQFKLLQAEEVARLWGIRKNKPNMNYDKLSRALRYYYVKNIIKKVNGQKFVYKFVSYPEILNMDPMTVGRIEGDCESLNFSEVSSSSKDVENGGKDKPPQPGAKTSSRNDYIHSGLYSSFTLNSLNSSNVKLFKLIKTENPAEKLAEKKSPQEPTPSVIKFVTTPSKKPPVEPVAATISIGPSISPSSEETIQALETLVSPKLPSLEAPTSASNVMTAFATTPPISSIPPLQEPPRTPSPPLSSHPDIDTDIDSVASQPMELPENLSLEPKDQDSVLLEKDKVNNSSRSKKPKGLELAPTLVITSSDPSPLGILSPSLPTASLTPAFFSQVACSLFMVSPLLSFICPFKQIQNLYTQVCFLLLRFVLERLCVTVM
Outline: as §1

ETV2 = molecular target: T10, ETV2 (Homo sapiens, UniProt O00321 1-342); details: protein: recombinant; tags: N-terminal GST; dsDNA, one strand shown
T10 sequence: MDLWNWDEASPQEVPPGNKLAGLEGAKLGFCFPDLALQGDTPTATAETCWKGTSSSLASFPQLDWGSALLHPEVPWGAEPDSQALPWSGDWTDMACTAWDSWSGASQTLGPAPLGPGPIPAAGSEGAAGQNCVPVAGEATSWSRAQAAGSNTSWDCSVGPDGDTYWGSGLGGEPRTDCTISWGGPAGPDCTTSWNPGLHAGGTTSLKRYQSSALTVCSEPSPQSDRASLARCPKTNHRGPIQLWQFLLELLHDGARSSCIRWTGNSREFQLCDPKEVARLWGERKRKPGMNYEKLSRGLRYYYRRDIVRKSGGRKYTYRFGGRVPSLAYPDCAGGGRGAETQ
Outline: as §1

ELF3 = molecular target: T11, ELF3 (Homo sapiens, UniProt P78545 1-371); details: protein: recombinant; tags: N-terminal GST; dsDNA, one strand shown
T11 sequence: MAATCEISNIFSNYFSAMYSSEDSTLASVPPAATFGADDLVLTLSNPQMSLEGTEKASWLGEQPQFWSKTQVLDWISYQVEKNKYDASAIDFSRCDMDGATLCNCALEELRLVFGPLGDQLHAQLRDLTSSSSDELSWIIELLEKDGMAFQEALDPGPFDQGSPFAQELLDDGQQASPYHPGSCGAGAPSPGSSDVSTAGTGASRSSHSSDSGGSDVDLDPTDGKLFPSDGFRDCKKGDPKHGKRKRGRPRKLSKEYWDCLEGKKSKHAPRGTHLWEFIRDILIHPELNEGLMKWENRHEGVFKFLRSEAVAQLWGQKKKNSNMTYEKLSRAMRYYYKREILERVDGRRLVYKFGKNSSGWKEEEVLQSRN
Outline: as §1

CRX = CRX (Homo sapiens, UniProt O43186 1-299); details: protein: recombinant; tags: N-terminal GST; dsDNA, one strand shown
Chain of CRX (O43186 whole entry): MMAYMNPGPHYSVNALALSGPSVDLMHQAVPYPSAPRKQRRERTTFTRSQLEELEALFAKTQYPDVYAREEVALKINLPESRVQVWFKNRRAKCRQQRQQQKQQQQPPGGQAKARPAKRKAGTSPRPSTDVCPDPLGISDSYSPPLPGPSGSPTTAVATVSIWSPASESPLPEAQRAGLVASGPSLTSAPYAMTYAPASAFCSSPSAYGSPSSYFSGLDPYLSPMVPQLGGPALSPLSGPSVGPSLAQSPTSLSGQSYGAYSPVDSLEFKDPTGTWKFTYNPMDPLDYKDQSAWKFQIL
Outline: as §1

ETV1 = ETV1 (Homo sapiens, UniProt P50549 1-477); details: protein: recombinant; tags: N-terminal GST; dsDNA, one strand shown
Chain of ETV1 (P50549 whole entry): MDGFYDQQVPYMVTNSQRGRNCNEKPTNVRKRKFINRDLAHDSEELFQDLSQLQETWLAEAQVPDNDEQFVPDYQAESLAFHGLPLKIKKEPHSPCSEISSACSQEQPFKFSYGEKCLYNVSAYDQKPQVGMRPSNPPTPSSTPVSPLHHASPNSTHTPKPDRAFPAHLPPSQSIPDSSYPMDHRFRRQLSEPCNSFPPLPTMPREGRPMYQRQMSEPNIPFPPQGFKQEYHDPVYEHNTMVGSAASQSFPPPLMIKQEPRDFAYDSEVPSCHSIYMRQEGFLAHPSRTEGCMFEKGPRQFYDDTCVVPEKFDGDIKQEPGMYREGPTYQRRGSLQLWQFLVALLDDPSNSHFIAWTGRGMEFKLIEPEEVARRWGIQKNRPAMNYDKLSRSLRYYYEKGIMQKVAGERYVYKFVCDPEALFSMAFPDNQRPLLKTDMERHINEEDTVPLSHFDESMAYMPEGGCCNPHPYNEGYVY
Outline: as §1

Sequence: AAAACA
- binding signal (FLI1): 1.35 fold enrichment (6-mer frequency, TF over GST control)
- binding signal (ELK1): 1.22 fold enrichment (6-mer frequency, TF over GST control)
- binding signal (GABPA): 1.35 fold enrichment (6-mer frequency, TF over GST control)
- binding signal (ERG): 1.34 fold enrichment (6-mer frequency, TF over GST control)
- binding signal (ELF1): 1.31 fold enrichment (6-mer frequency, TF over GST control)
- binding signal (EHF): 1.31 fold enrichment (6-mer frequency, TF over GST control)
- binding signal (SPI1): 1.36 fold enrichment (6-mer frequency, TF over GST control)
- binding signal (SPIB): 1.24 fold enrichment (6-mer frequency, TF over GST control)
- binding signal (ELK3): 1.28 fold enrichment (6-mer frequency, TF over GST control)
- binding signal (FEV): 1.34 fold enrichment (6-mer frequency, TF over GST control)
- binding signal (ETV5): 1.31 fold enrichment (6-mer frequency, TF over GST control)
- binding signal (HSF1): 1.25 fold enrichment (6-mer frequency, TF over GST control)
- binding signal (SPIC): 1.42 fold enrichment (6-mer frequency, TF over GST control)
- binding signal (ELF4): 1.39 fold enrichment (6-mer frequency, TF over GST control)
- binding signal (ELK4): 1.22 fold enrichment (6-mer frequency, TF over GST control)
- binding signal (ETV2): 1.34 fold enrichment (6-mer frequency, TF over GST control)
- binding signal (ELF3): 1.38 fold enrichment (6-mer frequency, TF over GST control)
- binding signal (CRX): 1.13 fold enrichment (6-mer frequency, TF over GST control)
- binding signal (ETV1): 1.37 fold enrichment (6-mer frequency, TF over GST control)
